An excerpt weighted towards active compounds, which were near 21% of everything screened.
Pf growth 96h: P. falciparum growth inhibition at 96 hours; P. falciparum luciferase reporter growth, 96 h; Potency, µM (doses to about 28.7 µM), for the others: at the highest dose activity change, negative = inhibition, hits mostly inhibitors; 320,000 tested, 6.9% active; AID 504834; also: potency is read from the fitted curve at half-maximal effect; % is scaled to controls: 0 for no effect and ±100 for the full control effect
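Delayed-death screen, second-generation endpoint: infected erythrocytes, 2% hematocrit, 0.05% parasitemia final; 96 hours at 37 C, 5% CO2; luciferase detection reagent; luminescence decrease equals reduced growth.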
Cycloheximide cs: affects cycloheximide protein synthesis inhibition readout, counter-screen; 300,000 tested, 12% active; cell reporter, cycloheximide protein synthesis inhibition counterscreen; max response, %; in the data active = max response mostly above about 13%, no sharp cut-off; inactive = mostly below about 14%; also: read at 38.3 µM for the half of the compounds with a filed dose; 0% is about no effect
AMA1 RON2 block: disrupts binding of P. falciparum AMA1 to RON2 | 360,000 tested, 0.2% active | AlphaScreen AMA1-biotinylated RON2 peptide binding | Potency, µM (top dose mostly 58.2 µM), for the others: at the top dose activity change, negative = inhibition, hits mostly inhibitors;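 also: potency is read from the fitted curve at half-maximal effect; 0% = vehicle wells and -100% = peptide control; nearly all actives have a fitted effect of over 45% in size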
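AMA1 (3D7) with his tag at 25 nM final met compounds first, then biotinylated RON2 peptide at 25 nM; detection used donor plus acceptor beads, 10 µg/mL apiece, read by AlphaScreen after 30 min at room temperature.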
Shiga inhibitor: Shiga toxin inhibition | Vero cells, Shiga toxin protein synthesis inhibition reporter | inhibition, % at 38.7 µM | 290,000 tested, 9.2% active | AID 2315; in the data active = inhibition mostly above about 28%, no sharp cut-off; inactive = mostly below about 43%; also: 0% is about no effect
HCV inh: blocks hepatitis C virus. Huh7.5.1 HCVcc-Cre infection, luciferase reporter, 44 h. 340,000 tested, 3.4% active. Potency, µM (series often up to 41.8 µM), inactives show top-dose activity change, negative = inhibition, usual class: inhibitors. AID 651820; also: potency is read from the fitted curve at half-maximal effect; % is scaled to controls: 0 for no effect and ±100 for the full control effect
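HCVcc-Cre virus at an moi near 0.5 was added right after compound to cells cultured 4 h from seeding (1,000 cells/well). Luciferase activity was determined 44 h later, 15 min after substrate addition at RT.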
Pf growth 48h: P. falciparum growth inhibition at 48 hours (one generation). 310,000 tested, 5.9% active. P. falciparum luciferase growth in erythrocytes, 48 h. AID 504832. Potency, µM (doses to about 28.7 µM), inactives show top-dose activity change, negative = inhibition, most hits filed as inhibitors; also: potency is read from the fitted curve at half-maximal effect; % is scaled to controls: 0 for no effect and ±100 for the full control effect
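First compound was added to culture medium, then infected red cells at 0.1% parasitemia and 2% hematocrit (final). After incubation at 37 C under 5% CO2, luciferase detection reagent was dispensed and light output recorded.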
Active calls of the source: *; ? = inconclusive; . = not tested or not shown; ! = not active in a repeat; [ ] = dose if it differs, or a comment. Unless noted, calls follow the shape of the dose curve; as a rule, active = well fitted curve in the direction sought with a large enough effect; inconclusive = small, poorly fitted or top-dose-only effect, or another doubt; inactive = no such curve, though single readings can be large; an effect the other way counts as inactive or inconclusive.

SMILES	Pf growth 96h	Cycloheximide cs	AMA1 RON2 block	Shiga inhibitor	HCV inh	Pf growth 48h
C/C(=N/NC(=O)c1ccc(Cl)cc1Cl)c1cccnc1	-3%	29*	2%	25	9%	18%
Cc1cc(C)c2c(N=NN3CCOCC3)[nH]nc2n1	4.7µM*	2	9%[2.32 µM]	-1	-4%	7%
Cc1cc(C(=O)NCC(c2ccco2)N(C)C)no1 (stereo unspecified)	9.3µM*	-2	21%	-10	5%	10%
CCN(C(=O)N1CCOCC1)c1ccccc1C	6.6µM*	-2	8%	18	22%	0%
C=CCC[C@H](Cc1ccc(F)cc1)C(=O)OC[C@@H](Cc1c[nH]c2ccccc12)NC(=O)[C@@H](CC=C)CC(=O)NCCO	.	.	-1%	.	?	.
Cc1ccccc1SC1CCN(Cc2nc(C3CC3)no2)CC1	?	19*	-2%	25	16%	-1%
COc1ccc(CC(=O)Nc2cccc(C(=O)O)c2C)cc1	?	15*	-1%	1	1%	111%
O=C(CCSc1ccccc1)Nc1ccc(S(=O)(=O)Nc2ncccn2)cc1	-27%	2	2%	-10	16%	6%
Cc1ccccc1-c1nc(CN(C)C(C)c2ccon2)c(C)o1 (stereo unspecified)	2.3µM*	2	1%	26	-24%	-4%
O=C(NCc1ccccn1)C(=O)Nc1ccccc1	11%	23*	22%	67*	7%	106%
Cn1ccs/c1=N\C(=O)Nc1cccc(C(F)(F)F)c1	0%	28*	4%	69*	-8%	37%
COc1ccc(CNC(=O)COC(=O)C2=COCCO2)cc1	?	-1	4%	-18	2%	.
CN1CCC(=C2c3ccccc3C=Cc3ccccc32)CC1	?	-4	-9%	-8	?	12µM*!
CC(C)N1C(=O)c2ccccc2NC(=O)C1C(=O)NC1CC1 (stereo unspecified)	.	.	-2%	.	.	.
COc1ccc(C(CNC(=O)CCNS(=O)(=O)c2ccc(Br)cc2)N2CCCC2)cc1 (stereo unspecified)	2.1µM*	.	19%	.	?	4.1µM*
O=c1ccn([C@@H]2O[C@H](CNCc3ccccc3OCc3ccc(Cl)cc3Cl)[C@@H](O)[C@H]2O)c(=O)[nH]1	.	.	0%	.	.	.
COCCNC(=O)C1CCCN(C(=O)c2csc3ccccc23)CC1 (stereo unspecified)	.	.	8%	.	.	.
CCOC(=O)C1ON2CCCCC2C1(O)C(F)(F)F (stereo unspecified)	21%	10	3%	15	10%	5%
CC(C)c1ccc(-c2c(C#N)c(N)nc(SCC(=O)N3CCCCC3)c2C#N)cc1	?	0	2%	-26	-13%	.
CCOc1ccc(Cl)cc1S(=O)(=O)N1CCC(C(=O)NCc2ccncc2)CC1	53%	-6	-2%	3	9%	-7%
CCOC(=O)C1=NN(C(=O)c2cccc(Br)c2)C(O)(C(C)(C)C)C1 (stereo unspecified)	6%	20*	.	74*	.	?
CC(C)C(C)(C#N)NC(=O)CSc1nnc(-c2ccncc2)n1Cc1ccccc1 (stereo unspecified)	3.7µM*	-1	69%	34	21%	?
Cc1cccc(NC(=O)CSc2nncn2N)c1C	.	.	-8%	.	.	.
CCCn1c(SCCC(=O)O)nc2ccccc21	414%	-1	-14%	-9	28%	39%
O=C(COC(=O)c1ccc2c(c1)OCO2)Nc1ccccc1	13%	13*	2%	41*	13%	-2%
SMILES	Pf growth 96h	Cycloheximide cs	AMA1 RON2 block	Shiga inhibitor	HCV inh	Pf growth 48h
Cc1ccc2c(CC(=O)Nc3cccc(S(=O)(=O)N4CCOCC4)c3)coc2c1	?	12	-7%	25	?	?
O=C(NC1CCN(S(=O)(=O)c2ccccc2)CC1)c1ccc(F)cc1	?	1	-4%	-2	7%	6%
O=C(/C=C/c1ccccc1)Nc1ccc(C(=O)N2CCCCC2)cc1	-5%	14	2%	44*	0%	2%
CCCNC(=O)C1(C)CCCN(Cc2cccc(C#N)c2)C1 (stereo unspecified)	.	.	7%	.	.	.
CC(C)(C)c1ccc(NC(=O)Nc2ccc(OCC(=O)N3CCOCC3)cc2)cc1	-38%	35*	2%	93*	?	212%
COC(=O)c1ccc(/C=N/OCC(=O)NCc2ccc(F)cc2)cc1	-3%	10	6%	6	?	-2%
Cn1c(=O)[nH]c(=O)c2c1nc(N/N=C/C(Br)=C/c1ccccc1)n2CCO	?	1	70%	-11	19%	?
O=C(CSc1nncn1-c1ccccc1)Nc1ccccc1	?	-3	6%	-4	20%	37%
CCN(CC)C1CCN(C(=O)CCc2nnc(CCc3ccccc3)o2)C1 (stereo unspecified)	-21%	2	9%	1	8%	30%
CCCc1ccc(-c2cc(C(=O)Nc3ccc([N+](=O)[O-])cn3)c3ccccc3n2)cc1	?	21*	-15%	17*	13%	-95%
Oc1ccc(-c2nc(-c3ccc(O)c(O)c3)cs2)cc1	22%	23	-18%	94*	-11%	?
CCOC(=O)Cc1cnc(NC(=O)c2ccccc2)s1	.	53*	0%	91*	-10%	49%
CC(C)c1ccc(NC2CCCN(C(=O)C3=NN(C)C(=O)CC3)C2)cc1 (stereo unspecified)	?	-1	-3%	-3	4%	?
CC1=NN(c2ccccc2)C(=O)/C1=C\c1cc(C)n(-c2ccccc2)c1C	-1%	-4	-15%	-7	?	0%
CCCCOCCCNC(=O)C[C@@H]1C[C@@]2(C(=O)OC)CC(C)(C)CC=C2N(Cc2ccccc2)C1=O	.	.	-12%	.	.	.
Cc1cc(C=C2C(=O)c3ccccc3C2=O)c(C)n1-c1ccccc1	-33%	51*	-5%	118*	8%	12%
O=C(Cn1cnc2scc(-c3ccc(F)cc3)c2c1=O)NCC(c1ccco1)N1CCCC1 (stereo unspecified)	?	.	2%	.	?	-2%
CCOC(=O)c1ccc(N2C(=O)c3n[nH]c(C)c3C2c2ccc(OC)cc2)cc1 (stereo unspecified)	?	8	0%	-28	-19%	?
Cc1c(C)c2ccc(OCC(=O)Nc3ccccn3)cc2oc1=O	149%	34*	21%	62*	11%	123%
C/C(=N\N(C)C)C1=C(O)c2ccccc2C1=O	112%	29*	-5%	89*	11%	77%
O=C(NCc1ccccc1)c1onc(CS(=O)(=O)c2ccc(Cl)cc2)c1C(=O)NCc1ccccc1	45%	.	6%	.	7%	-25%
CCOC(=O)c1nn(-c2ccc(Cl)cc2)c2nc(-c3ccc(C)cc3)c(C#N)c(=O)n12	.	15	16%	6	-24%	9.3µM*

From PubChem BioAssay
